# From PubChem BioAssay AID488913 (National Center for Advancing Translational Sciences (NCATS), 2010)
# Where “and” joins values, the source holds several entries; their conditions need not be identical. Equal entries are not always repeated. Inconclusive results are not listed. Calls of active or inactive are those of the source. Calls follow the shape of the dose curve; as a rule, active = well fitted inhibition curve with a large enough effect; inconclusive = small, poorly fitted or top-dose-only effect, or effect the other way; inactive = no such curve, though single readings can be large or run the other way.
# Assay: Confirmation Concentration-Response Assay for lipid storage modulators: for probe SAR
# Conditions: Drosophila S3 cells, BODIPY lipid droplet fluorescence, 18-24 h; series mostly up to 46.1 µM
# Description: NIH Molecular Libraries Probe Production Centers Network [MLPCN] NIH Chemical Genomics Center [NCGC] MLPCN Grant: 1 R03 MH085686-01 Assay Submitter (PI): Beller, Mathias; Max-Planck-Institut fur Biophysikalische Chemie NCGC Assay Overview: Storing lipids as a reservoir for energy or the anabolism of elementary metabolites is a common feature of probably all cells and is conserved from bacteria to humans. The universal cellular lipid storage organelle is the so-called lipid storage droplet (LD). Although ubiquitous, LDs share a simple structure composed of a hydrophobic core that harbors the storage lipids, which is shielded by a droplet-specific phospholipid monolayer to which proteins are attached. The current model of LD biogenesis involves an incorporation of the lipid core into the membrane leaflets of the endoplasmic reticulum (ER) followed by a subsequent budding-like maturation of a LD, which ultimately pinches off. Once released, LD volume can increase by localized lipogenesis or fusion of existing droplets. Storage lipids are re-mobilized enzymatically by lipase activity. Lipase regulation in the adipocyte is heavily studied and involves multiple components including catecholamine signaling, the LD-associated proteins Perilipin and comparative gene identification-58 (CGI-58) and at least two lipases named hormone sensitive lipase (HSL) and adipocyte triglyceride lipase (ATGL). LD regulation outside of the adipocyte is poorly understood and only few components are known. However, there is an urgent need to learn more about ectopic fat depots as mislocalized storage of lipids, for example in the liver or muscle, is an eminent health problem associated with insulin resistance or the metabolic syndrome. We developed a laser-scanning cytometer assay to enable 1,536-well screening and combined the results of the small molecules screen with an RNAi database based on lipid storage.
# We dispensed 4 uL of cells at 1.25 x 10^6 cells/mL into LoBase Aurora COC 1,536-well plates (black walled, clear bottom) with a bottle-valve solenoid-based dispenser (Aurora) to obtain 5,000 cells/well. Triacsin C (Sigma-Aldrich T-4540), an inhibitor of long-chain fatty acyl CoA synthetase that blocks synthesis of triglycerides, was used as a positive control for lipid under-storage. A total of 23 nL of compound solution of different concentrations were transferred to the assay plates using a Kalypsys pin tool equipped with a 1,536-pin array containing 10-nL slotted pins (FP1S10, 0.457-mm diameter, 50.8 mm long; V&P Scientific). One microliter of oleic acid (400 uM) was added, and the plate was lidded with stainless steel rubber gasket lined lids containing pinholes. After 18-24 h incubation at 24 degree Celsius and 95% humidity, 4 uL of the dyes BODIPY 493/503 (Molecular Probes) and the Cell Tracker Red CMTPX dye (Molecular Probes) were added to the wells to stain lipid droplets and enumerate cell number, respectively. Fluorescence was detected by excitation of the fluorophores with a 488-nm laser on an Acumen Explorer (TTP Lab Tech). The total intensity in channel 1 (500-530 nm) reflected lipid droplet accumulation. Cells were detected using channel 3 (575- 640 nm) with 5-um width and 100-um depth filters. The ratio of the total intensity in PMT channel 1 over total intensity of channel 3 was also calculated. Percent activity was computed relative to an internal control (100% inhibited lipid droplet deposition due to the presence of 20 uM Triacsin C), which was added to 32 wells/plate.
row,SMILES,Potency
1,O=C(NC1CCCc2c1cnn2-c1ccc(F)cc1F)c1cnccn1 (stereo not given),250 nM (active)
2,O=C(NC1CCCc2c1cnn2-c1ccc(F)cc1F)c1ccc2cc[nH]c2c1 (stereo not given),7710 nM (active)
3,O=C(CSc1nnc(NCc2ccccc2)s1)Nc1nc(-c2cccc(Br)c2)cs1,1250 nM (active)
4,CCOc1ccc(CCNC(=O)c2cc3sccc3n2CC)cc1OCC,158 nM (active)
5,O=C(NC1CCCc2c1cnn2-c1ccc(F)cc1F)c1ccc(F)cc1 (stereo not given),445 nM (active)
6,O=C(NC1CCCc2c1cnn2-c1ccccc1F)c1cccc2nccnc12 (stereo not given),2740 nM (active)
7,O=C(NC1CCCc2c1cnn2-c1ccc(F)cc1F)C1CCCCC1 (stereo not given),4990 nM (active)
8,CCOc1ccc(CCNC(=O)CN(C)C)cc1OCC,inactive
9,O=C(NC1CCCc2c1cnn2-c1ccc(F)cc1F)C1CCCCN1 (stereo not given),inactive
10,CCOc1ccc(CCNC(=O)c2cc3sccc3n2CCc2ccccc2)cc1OCC,28.1 nM (active)
11,O=C(NC1CCCc2c1cnn2-c1ccc(F)cc1F)c1ccccc1 (stereo not given),56 nM (active)
12,O=C(N[C@H]1CCCc2c1cnn2-c1ccc(F)cc1F)c1ccccn1,7910 nM (active)
13,CCOc1ccc(CCNC(=O)c2cc3sccc3n2Cc2ccc(OC(F)F)cc2)cc1OCC,6.3 nM (active)
14,CCOc1ccc(CCNC(=O)c2cc3sccc3n2CC=C(C)C)cc1OCC,79.1 nM (active)
15,O=C(Cc1ccccc1)NC1CCCc2c1cnn2-c1ccc(F)cc1F (stereo not given),inactive
16,O=C(NC1CCCc2c1cnn2-c1ccc(F)cc1F)c1ccc[n+]([O-])c1 (stereo not given),inactive
17,CCOc1ccc(CCNC(=O)Cc2ccccc2)cc1OCC,inactive
18,CCOc1ccc(CCNC(=O)c2cc3sccc3n2Cc2cccnc2)cc1OCC,353 nM (active)
19,O=C(NC1CCCc2c1cnn2-c1ccc(F)cc1F)c1ccn[nH]1 (stereo not given),2810 nM (active)
20,COc1ccc(-n2ncc3c2CCCC3NC(=O)c2cnc(C)cn2)cc1 (stereo not given),1580 nM (active)

row,SMILES,Potency
1,O=C(NC1CCCc2c1cnn2-c1ccc(F)cc1F)c1cccc(=O)[nH]1 (stereo not given),7910 nM (active)
2,CCOC(=O)C1CCCN(C(=O)C2(NC(=O)Nc3ccc(F)cc3F)CCCCC2)C1 (stereo not given),inactive
3,CCOc1ccc(CCNC(=O)C2COc3ccccc3O2)cc1OCC (stereo not given),11200 nM (active)
4,CCn1c(C(=O)NCCc2ccc(OC)c(OC)c2)cc2sccc21,3970 nM (active)
5,O=C(NC1CCCc2c1cnn2-c1ccc(F)cc1F)c1cccs1 (stereo not given),17.7 nM (active)
6,CCOC(=O)C1CCN(C(=O)C2(NC(=O)Nc3ccc(F)cc3F)CCCCC2)CC1,888 nM (active)
7,CN(C)CC(=O)NC1CCCc2c1cnn2-c1ccc(F)cc1F (stereo not given),inactive
8,CCOC(=O)C1CCN(C(=O)C(C)(C)NC(=O)Nc2ccccc2Cl)CC1,628 nM (active)
9,COc1ccc(CCNC(=O)c2cc3sccc3n2Cc2ccccc2)cc1OC,315 nM (active)
10,COc1ccc(CCNC(=O)c2cc3sccc3n2Cc2ccc(F)cc2)cc1OC,499 nM (active)
11,O=C(NC1CCCc2c1cnn2-c1ccc(F)cc1F)c1ccsc1 (stereo not given),31.5 nM (active)
12,Cc1cc(SCc2sc(-c3ccc(C(F)(F)F)cc3)nc2C)ccc1OCC(=O)O,inactive
13,O=C(O)CCc1ccc(NCc2cccc(Oc3ccccc3)c2)cc1,inactive
14,O=C(NC1CCCc2c1cnn2-c1ccc(F)cc1F)c1ccccn1 (stereo not given),8.7 nM (active) and 7.9 nM (active)
15,CCOc1ccc(CCNC(=O)c2cc3c(s2)CCC3)cc1OCC,560 nM (active)
16,O=C(NC1CCCc2c1cnn2-c1ccc(F)cc1F)c1cnsn1 (stereo not given),499 nM (active)
17,CCOC(=O)C1CCN(C(=O)C2(NC(=O)NCc3ccccc3)CCCCC2)CC1,4450 nM (active)
18,Cc1ccc(C)c(-c2csc(NC(=O)CSc3nnc(Nc4ccc(OC(F)(F)F)cc4)s3)n2)c1,inactive
19,Cc1nc(SC(C)C(=O)Nc2nc(-c3ccccc3)cs2)n(CC2CCCO2)c1C (stereo not given),4450 nM (active)
20,CCOC(=O)C1CCN(C(=O)C2(NC(=O)Nc3ccccc3Cl)CCCCC2)CC1,1440 nM (active)
